Compound activity as filed in PubChem BioAssay.
DT40 TDP1 CPT: DT40-hTDP1 cell growth loss with CPT; chicken DT40 Tdp1-/-;hTDP1 cells + 20 nM CPT, ATP luminescence, 48 h; Potency, µM (highest dose often 46.2 µM), most hits filed as inhibitors; 420,000 compounds, 12% hits; AID 686979; also: nearly all actives have a fitted effect of over 55% in size
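Chicken DT40 Tdp1-/- cells stably complemented with human TDP1 were seeded at 400 cells/well in medium containing 20 nM camptothecin, exposed to pin-transferred compounds, and grown at 37 °C for at least 48 hr. Viability was read as ATP luminescence.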
HT1080 IDH1KD tx: HT-1080 IDH1 knockdown cell toxicity (counter line); HT-1080 IDH1 knockdown viability, ATP luminescence, 48 h; Potency, µM (highest dose often 46.1 µM), most hits filed as cytotoxic; 360,000 compounds, 2% hits
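IDH1KD HT-1080 cells, 750/well, RPMI + 5% FBS; compound pinned after 2 h settling; 48 h, 37 °C; CellTiter-Glo luminescence; % activity normalised to DMSO and no-cell wells; curves fitted, classed by r2 and efficacy.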
TDP1 cell noCPT: qHTS for Inhibitors of human tyrosyl-DNA phosphodiesterase 1 (TDP1): qHTS in cells in absence of CPT. DT40 Tdp1-/- hTDP1 cells, no CPT, ATP luminescence, 48 h. Potency, µM (highest dose often 46.2 µM), hits mostly inhibitors. 420,000 compounds, 15% hits. AID 686978, 2013; also: nearly all actives have a fitted effect of over 55% in size
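Cells were dispensed at 400 per well, compounds added by pin tool, plates incubated ≥48 hr at 37 °C, then CellTiter-Glo added for 30 min at room temperature before luminescence reading. Line: DT40 Tdp1-/- complemented with hTDP1; camptothecin omitted.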
HT1080-NT tox: kills 2HG-producing HT-1080-NT fibrosarcoma cells | HT-1080-NT fibrosarcoma viability, CellTiter-Glo ATP luminescence, 48 h | Potency, µM (highest dose often 46.1 µM), hits mostly cytotoxic | 360,000 compounds, 1.6% hits | AID 686970;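 also: NT is the 2HG producing partner of a matched IDH1 knockdown line; nearly all actives have a fitted effect of over 55% in size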
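Compounds were tested in concentration-response format on HT-1080-NT cells for 48 hours at 37 degrees C. Cell viability came from CellTiter-Glo luminescence; curves were classified by r2, response magnitude and activity.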
IL1B secr inh: blocks inflammasome-driven IL-1 beta release | THP-1 LPS/ATP IL-1B secretion, AlphaLISA, 16 h; stronger effect = lower value | activity change, % at 57.5 µM | 360,000 compounds, 4.7% hits; in the data active = activity change below about -50%; inconclusive = mostly about -30% to -49%
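THP-1 cells pretreated 1 hr with compounds (up to 57.5 uM final), then stimulated with LPS (250 ng/mL final) plus ATP (1.25 mM final); secreted IL-1B measured by AlphaLISA after 16 hr, decreased signal indicating inhibition.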
Each line names hits and unclear results; the compound was inactive in the other large screens. This is a sample that favours compounds with a hit; in the whole collection about 19% have one here. Unless noted, calls follow the shape of the dose curve; as a rule, active = well fitted curve in the direction sought with a large enough effect; inconclusive = small, poorly fitted or top-dose-only effect, or another doubt; inactive = no such curve, though single readings can be large; an effect the other way counts as inactive or inconclusive.

O=C1C=C(Nc2cccc3cccnc23)c2ccccc2C1=O	DT40 TDP1 CPT 5.8µM, HT1080 IDH1KD tx 2.06µM, TDP1 cell noCPT 7.31µM, HT1080-NT tox inconclusive, IL1B secr inh -77.7
COc1ccc(C(=O)Nc2ccc3nc4c(c(Nc5ccc(OC)c(OC)c5)c3c2)CCCC4)c(OC)c1	DT40 TDP1 CPT 3.3µM, TDP1 cell noCPT 2.9µM (no result: HT1080 IDH1KD tx, HT1080-NT tox, IL1B secr inh)
Cc1nn(C)cc1C(C)NC(=O)c1cc(COc2cccc3cnccc23)on1 (configuration not stated)	DT40 TDP1 CPT 10.3µM, HT1080 IDH1KD tx inconclusive, TDP1 cell noCPT inconclusive
COc1ccc(CC(=O)OC(C)CN2CCCCC2)cc1 (configuration not stated)	TDP1 cell noCPT inconclusive
CN(CC1CCCO1)S(=O)(=O)c1ccc(C(=O)Nc2nc(-c3ccccn3)cs2)cc1 (configuration not stated)	DT40 TDP1 CPT 1.46µM, HT1080 IDH1KD tx inconclusive, TDP1 cell noCPT 1.84µM, HT1080-NT tox inconclusive
CN(C)c1ccc(-c2ccnc3c2CC(C)(C(=O)NCc2ccccc2)O3)cc1 (configuration not stated)	DT40 TDP1 CPT 2.9µM, HT1080 IDH1KD tx inconclusive, TDP1 cell noCPT 5.2µM, HT1080-NT tox inconclusive
CCNc1nc(Nc2ccc(C)c(Cl)c2)c2cnn(C)c2n1	DT40 TDP1 CPT 18.4µM, TDP1 cell noCPT 1.64µM
COc1ccccc1Nc1nc(N)nc(CSCCO)n1	none
O=C1/C(=C/c2ccccc2)SC(=S)N1N1C(=O)C2CC2C1=O (configuration not stated)	TDP1 cell noCPT inconclusive
NS(=O)(=O)c1ccc(CCNC(=O)CCCCCn2c(=S)[nH]c3ccc(Br)cc3c2=O)cc1	DT40 TDP1 CPT inconclusive
Cc1ccc2cc(CN(CCCN3CCOCC3)C(c3nnnn3Cc3ccco3)C(C)C)c(=O)[nH]c2c1C (configuration not stated)	DT40 TDP1 CPT inconclusive, HT1080 IDH1KD tx inconclusive, TDP1 cell noCPT inconclusive
O=c1[nH]c2ccccc2nc1-c1ccccc1	none
O=S(=O)(/N=C(/Nc1ccc(Cl)c(S(=O)(=O)N2CCOCC2)c1)c1ccc(F)cc1)c1ccccc1	DT40 TDP1 CPT inconclusive, TDP1 cell noCPT inconclusive
Cc1[nH]c2ccccc2c1C1(O)C(=O)N(Cc2ccccc2)c2ccc(Br)cc21 (configuration not stated)	DT40 TDP1 CPT 4.11µM, TDP1 cell noCPT 4.61µM (no result: HT1080 IDH1KD tx, HT1080-NT tox, IL1B secr inh)
COc1cc(NC(=O)CCNC(=O)N2CC(=O)Nc3ccccc32)cc(OC)c1OC	none
C=CC[C@H](CC(=O)NCCO)C(=O)N[C@H](COC(=O)[C@@H](CC=C)CC(=O)OC(C)(C)C)Cc1ccccc1	TDP1 cell noCPT inconclusive
C(=C\c1ccccc1)/CN1CCN(C(c2ccnc3ccccc23)c2nnnn2-c2ccc3c(c2)OCCO3)CC1 (configuration not stated)	DT40 TDP1 CPT 16.4µM, HT1080 IDH1KD tx inconclusive, TDP1 cell noCPT 20.6µM, HT1080-NT tox inconclusive
CCN(C[C@H]1N[C@@](C)(C(=O)OC)[C@H]2C(=O)N(C)C(=O)[C@@H]12)C(=O)Nc1ccc(Cl)cc1	none
COc1cc(/C=C/C(=O)c2ccc3c(c2)OCO3)cc(OC)c1OC	DT40 TDP1 CPT inconclusive, HT1080 IDH1KD tx inconclusive, TDP1 cell noCPT 11.6µM, HT1080-NT tox inconclusive, IL1B secr inh -96.7
CCc1nc2ccc(C(=O)Nc3ccc(OC)c(OC)c3)cn2c1N(C)Cc1ccc(N(C)C)cc1	DT40 TDP1 CPT inconclusive, TDP1 cell noCPT inconclusive
Cc1ccc(C(=O)NNC(=O)CSc2nnc3c(n2)[nH]c2ccc(C)cc23)cc1	DT40 TDP1 CPT inconclusive, TDP1 cell noCPT 18.4µM
COc1cc(CNCc2cc(OC)ccc2OC)cc(OC)c1	DT40 TDP1 CPT inconclusive, IL1B secr inh -56.6
CC(=O)c1cccc(NC(=O)C(C)OC(=O)c2ccc(S(C)(=O)=O)c([N+](=O)[O-])c2)c1 (configuration not stated)	DT40 TDP1 CPT 2.2µM, TDP1 cell noCPT 3.2µM (no result: HT1080 IDH1KD tx, HT1080-NT tox, IL1B secr inh)
COc1ccc(N=C2SC(CC(=O)Nc3ccccc3)C(=O)N2CCc2ccccn2)cc1 (configuration not stated)	DT40 TDP1 CPT inconclusive, TDP1 cell noCPT inconclusive
COCCn1nnnc1C(c1cc2cc(OC)ccc2[nH]c1=O)N1CCC(Cc2ccccc2)CC1 (configuration not stated)	DT40 TDP1 CPT 15µM, TDP1 cell noCPT 23µM, IL1B secr inh inconclusive
COc1ccc2ccccc2c1CNC(C)CCc1ccccc1 (configuration not stated)	DT40 TDP1 CPT 9.2µM, HT1080 IDH1KD tx 18.4µM, TDP1 cell noCPT inconclusive, HT1080-NT tox inconclusive (no result: IL1B secr inh)
Cc1nnc(Cc2ccccc2)c2n[nH]c(C)c12	DT40 TDP1 CPT 0.73µM, TDP1 cell noCPT 0.73µM
COC(=O)c1ccc(CSc2nc(C)nc3sc(C)c(C)c23)o1	DT40 TDP1 CPT 15µM, HT1080 IDH1KD tx inconclusive, TDP1 cell noCPT 10µM
CCOc1ccc(N2C(=O)CC(Cc3ccccc3OC)C2=O)cc1 (configuration not stated)	none
CCCCNC(=O)C(NC(=O)c1ccc(=O)[nH]c1)C(=O)c1ccccc1 (configuration not stated)	none
Cc1cc(=O)n(C)c2ccccc12	none
Cc1ccc(C(=O)COC(=O)COc2ccc(C)c(C)c2)cc1	none
Cc1cccc(C2CC(=O)Nc3cc4c(cc32)OCO4)c1 (configuration not stated)	DT40 TDP1 CPT inconclusive, TDP1 cell noCPT 21µM (no result: HT1080 IDH1KD tx, HT1080-NT tox, IL1B secr inh)
COc1ccc(-c2nc3c(c(=O)[nH]c(=O)n3Cc3ccccc3)n2C)cc1	none
O=C(CN1CCCCC1)Nc1nc(-c2ccc(F)c(F)c2)cs1	DT40 TDP1 CPT inconclusive, TDP1 cell noCPT inconclusive
CC(C)CNC1=CC(=O)CC(c2ccco2)C1 (configuration not stated)	none
Cc1nc(SCC(=O)Nc2ccc(C)c(Cl)c2)cc(-c2ccccc2)n1	DT40 TDP1 CPT 23µM, TDP1 cell noCPT inconclusive (no result: HT1080 IDH1KD tx, HT1080-NT tox, IL1B secr inh)
O=C(NNC(=O)C(c1ccccc1)c1ccccc1)c1ccccc1O	DT40 TDP1 CPT 18µM, HT1080 IDH1KD tx inconclusive, TDP1 cell noCPT inconclusive
COC(=O)C1=CN(c2ccc(F)cc2)C=C(C(=O)OC)C1c1cccc(Br)c1	DT40 TDP1 CPT 23µM, TDP1 cell noCPT inconclusive, IL1B secr inh inconclusive
O=C1NC[C@H](c2ccccc2)OC(=O)[C@H](Cc2ccc(F)cc2)C/C=C\C[C@@H]1CC(=O)N(CCO)Cc1ccccc1	DT40 TDP1 CPT 21µM, TDP1 cell noCPT 16µM
Cc1ccccc1NC(=O)Cn1c(=O)n(Cc2ccccc2)c(=O)c2sc3ccccc3c21	TDP1 cell noCPT inconclusive (no result: HT1080 IDH1KD tx, HT1080-NT tox, IL1B secr inh)
CCOc1ccc(-c2c(C)nn3c(C)c(C(=O)NCc4ccc(Cl)cc4)cnc23)cc1OCC	DT40 TDP1 CPT 1.16µM, TDP1 cell noCPT 1.64µM (no result: HT1080 IDH1KD tx, HT1080-NT tox, IL1B secr inh)
Cc1c(C(=O)/C=C/N(C)C)nnn1-c1ccc(Cl)cc1C#N	none (no result: IL1B secr inh)
Nc1cc(S(=O)(=O)N2CCCCC2)ccc1Oc1ccccc1	DT40 TDP1 CPT inconclusive, HT1080 IDH1KD tx inconclusive, TDP1 cell noCPT 10.3µM
CCn1c(-c2cccnc2)nc2cc(NC(=O)COC)cc(C(=O)N3CCc4ccccc4C3)c21	none (no result: HT1080 IDH1KD tx, HT1080-NT tox, IL1B secr inh)
COc1ccc(/C=C2\C(=O)NCC(=O)N2Cc2ccccc2)cc1	DT40 TDP1 CPT 14.6µM, HT1080 IDH1KD tx inconclusive, TDP1 cell noCPT 20.6µM, HT1080-NT tox inconclusive
CC1CC(C)CN(C(=O)c2ccc(NC(=O)c3ccc(=O)[nH]c3)cc2)C1 (configuration not stated)	none
